Screens: PubChem BioAssay, The Scripps Research Institute Molecular Screening Center
PME-1 inh: blocks human protein phosphatase methylesterase 1 | AID 2130 | Q9Y570 | recombinant PME-1, FP-Rh probe fluorescence polarization | inhibition, % at 5.9 µM | 320,000 tested, 0.53% active;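 active = inhibition above the campaign mean of all compounds plus 3 SD, cut at about 26% in these data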;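 note: competitive labeling of PME-1 active site by serine hydrolase directed probe; 0% = PME-1 with DMSO and 100% = wells lacking PME-1 enzyme; inhibitors block probe labeling so polarization falls and inhibition rises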
Target sequence (Q9Y570 whole entry, looked up): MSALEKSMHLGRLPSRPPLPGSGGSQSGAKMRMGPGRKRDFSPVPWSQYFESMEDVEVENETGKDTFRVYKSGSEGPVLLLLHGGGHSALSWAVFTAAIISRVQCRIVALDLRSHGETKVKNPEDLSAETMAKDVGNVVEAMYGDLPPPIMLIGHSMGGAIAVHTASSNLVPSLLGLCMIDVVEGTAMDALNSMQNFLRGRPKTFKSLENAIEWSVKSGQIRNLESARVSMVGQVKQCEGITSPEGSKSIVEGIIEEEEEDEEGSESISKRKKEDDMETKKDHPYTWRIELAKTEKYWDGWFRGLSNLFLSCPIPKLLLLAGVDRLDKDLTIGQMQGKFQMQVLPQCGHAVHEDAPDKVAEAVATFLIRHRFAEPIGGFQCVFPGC
PAFAH1B2 inh: PAFAH1B2 (human) inhibition. P68402. recombinant PAFAH1B2, FP-rhodamine activity probe, fluorescence polarization. inhibition, % at 3.39 µM. 340,000 tested, 1.2% active;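 active = inhibition above the mean of all tested compounds plus 3 SD, cut at about 24% in these data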;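 note: 0% = enzyme with DMSO and 100% = wells lacking PAFAH1B2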
Target sequence (P68402 whole entry, looked up): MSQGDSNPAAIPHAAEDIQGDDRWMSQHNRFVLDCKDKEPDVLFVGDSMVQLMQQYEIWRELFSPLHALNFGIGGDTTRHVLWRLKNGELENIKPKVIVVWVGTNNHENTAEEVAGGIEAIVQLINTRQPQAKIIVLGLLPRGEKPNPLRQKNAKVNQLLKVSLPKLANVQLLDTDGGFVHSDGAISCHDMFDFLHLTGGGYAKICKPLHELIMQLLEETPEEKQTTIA
PAFAH2 FP inh: PAFAH2 (human) inhibition; Q99487; recombinant PAFAH2, FP-rhodamine activity probe, fluorescence polarization; inhibition, % at 3.39 µM; 340,000 tested, 0.99% active; AID 492956;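 active = inhibition above the mean over all tested compounds plus 3 SD, cut at about 30% in these data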;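 note: inhibitors block probe labeling of enzyme so polarization drops; 0% = enzyme with DMSO and 100% = wells lacking PAFAH2 protein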
PAFAH1B3 inh: PAFAH1B3 (human) inhibition; Q15102; inhibition, % at 3.39 µM; recombinant PAFAH1B3, FP-rhodamine probe, fluorescence polarization; 340,000 tested, 0.28% active; AID 492972;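 active = inhibition above the screen-wide average of all tested compounds plus 3 SD, cut at about 25% in these data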;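 note: 0% = enzyme with DMSO only and 100% = wells lacking PAFAH1B3 protein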
pPAFAH inh: inhibitors of human plasma PAF acetylhydrolase (pPAFAH); Q13093; recombinant pPAFAH, FP-rhodamine probe fluorescence polarization; inhibition, % at 3.39 µM; 330,000 tested, 1.5% active; AID 463082;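 active = inhibition above the mean inhibition across the screen plus 3 SD, cut at about 25% in these data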;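 note: inhibitors block binding of the rhodamine activity-based probe so polarization drops; 0% = enzyme with DMSO and 100% = wells lacking pPAFAH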
Fam108B inh: blocks mouse Fam108B hydrolase in RBBP9 counter-screen. recombinant Fam108B, FP-Rh probe fluorescence polarization. inhibition, % at 9.51 µM. 300,000 tested, 0.33% active. AID 1947;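 active = inhibition above the screen mean inhibition plus 3 SD, computed separately per campaign, cut at about 18% in these data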;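 note: inhibitors lower polarization as less probe binds the enzyme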
Fam108b confirm: Fam108b (mouse) hydrolase inhibition, confirmation assay; shares compounds with Fam108B inh; AID 1978; inhibition, % at 9.51 µM; recombinant Fam108b, FP-Rh probe fluorescence polarization; 930 tested, 44% active;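 active = inhibition above a limit from the primary screen, the mean over all compounds plus 3 SD, cut at about 19% in these data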;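 note: 0% = median of active Fam108b wells and 100% = catalytically dead S170A mutant; inhibitors free the probe so polarization falls as inhibition rises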
Fam108b inh: mouse ABHD17B inhibition; recombinant Fam108b, gel-based ABPP, fluorophosphonate probe; 260 tested, 44% active; inhibition, % at 20 µM; shares compounds with Fam108B inh; AID 588649; in the data active = inhibition above about 40%
pPAFAH confirm: pPAFAH (human) inhibition, confirmed; shares compounds with pPAFAH inh; recombinant pPAFAH, FP-Rh probe fluorescence polarization; inhibition, % at 3.39 µM; 2,300 tested, 72% active;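 active = mean inhibition of the triplicate above the hit cutoff set for the earlier primary screen, cut at about 25% in these data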;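 note: 0% = enzyme with DMSO and 100% = wells lacking pPAFAH enzyme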
* = called active by the depositor; · = not tested or not shown. Rows were chosen to be rich in hits. Some 2.8% of all compounds tested hit in one or more screens of this group.

SMILES | PME-1 inh | PAFAH1B2 inh | PAFAH2 FP inh | PAFAH1B3 inh | pPAFAH inh | Fam108B inh | Fam108b confirm | pPAFAH confirm | others
Cn1c(O)c(/C=N/NC(=O)c2cc3ccccc3cc2O)c2ccccc21 | 70* | 37* | 13 | 37* | 62* | 36* | 31* | 49*
CCCCCNC(=O)c1ccc2c(=O)[nH]c3c(C(=O)NCC4CCCO4)sc(=S)n3c2c1 (centres undefined) | 8 | 49* | 45* | 38* | 62* | 21* | 12 | 74*
O=C(NN=Cc1cc(Cl)c(O)c(Cl)c1)c1cc2c(ccc3ccccc32)o1 | · | · | · | · | · | · | · | · | Fam108b inh=0
Oc1ccccc1-c1nc2c3ccccc3c3ccccc3c2[nH]1 | 38* | 27* | 59* | 43* | 45* | 44* | 53* | 27* | Fam108b inh=90*
COC(=O)c1ccc(C2NCCc3cc(OC)c(OC)cc32)cc1 (centres undefined) | -2 | 0 | 5 | 6 | -2 | -4 | · | ·
N#Cc1c(N2CCCC(O)C2)nc(N)c2c(N)nc3c(c12)CC(=O)N3C12CC3CC(CC(C3)C1)C2 (centres undefined) | 11 | 46* | 46* | 51* | 45* | 19* | 17 | 22
O=C1C(Nc2ccccc2)=C/C(=N/S(=O)(=O)c2cccs2)c2ccccc21 | 32* | 38* | 49* | 62* | 62* | 36* | 57* | 60*
Oc1c(Br)cc(C=Nc2ccc3nc(-c4ccccc4)[nH]c3c2)c(O)c1Br | 35* | · | · | · | 44* | 33* | 10 | 35*
CCN(C(=O)CN1CCCCC1C)c1c(N)n(Cc2ccccc2)c(=O)[nH]c1=O (centres undefined) | 3 | -2 | 1 | 2 | -4 | · | · | ·
C/C(=N\NC(=O)c1ccccc1O)C1C(=O)c2ccccc2C1=O | 15 | 23 | 30* | 28* | 49* | 51* | 51* | 40*
COc1ccccc1NCc1nnc(-c2ccccc2)o1 | 6 | 6 | 3 | 14 | 2 | 3 | · | ·
CC1CCCCC12NC(=O)N(CC(=O)Nc1cccc(S(=O)(=O)N3CCCCC3)c1)C2=O (centres undefined) | 2 | 0 | -7 | -4 | -2 | · | · | ·
Cc1nc2ccccc2c(=O)n1N=C/C=C/c1ccccc1 | · | · | · | · | · | · | · | · | Fam108b inh=0
NC1=NC(=O)C(=Cc2ccccc2)S1 | · | 0 | -6 | 13 | · | · | · | ·
COc1ccc(-n2ncc3c2CC(C)(C)CC3NC(=O)C2=CC(=O)CC(C)(C)O2)cc1 (centres undefined) | 3 | -2 | -2 | 4 | 3 | 2 | · | ·
CCOc1cc(C(=O)N2CCCN(C)CC2)cc(OCC)c1OCC | -3 | 2 | -1 | -3 | 7 | 1 | · | ·
Oc1ccc(/C=N/Nc2ccnc3cc(Cl)ccc23)cc1O | 42* | 25* | 20 | 54* | 36* | 55* | 34* | 45*
Oc1c(Br)cc(Br)cc1CNc1cccc2cccnc12 | 25 | 17 | 24 | 28* | 61* | 36* | 14 | 25
COc1cccc(/C=N/Nc2ccc([N+](=O)[O-])cn2)c1O | 75* | 2 | 5 | -3 | 48* | 51* | 5 | 12
O=C1NC(=Nc2ccccc2Cl)S/C1=C\c1cc([N+](=O)[O-])ccc1O | -19 | 28* | 44* | 61* | 41* | 33* | 42* | 63* | Fam108b inh=30
CCOc1cc(/C=N\Nc2ncc(F)c(N3CCOCC3)n2)ccc1Oc1nc(Cl)ncc1F | 5 | -3 | 2 | 7 | 9 | 2 | · | ·
COc1ccc(/C=C/C(=O)c2ccc(OC)cc2OC)cc1 | -6 | 2 | -7 | 3 | -4 | -2 | · | ·
O=[N+]([O-])c1cc(/C=N/Nc2nc3ccccc3[nH]2)c(O)cc1O | 17 | · | · | · | 40* | 19* | 17 | 34*
CCCC1Nc2ccc(C(=O)O)cc2C2C=CCC12 (centres undefined) | -22 | 18 | 44* | 32* | 46* | 25* | 1 | 31*
Cc1c(Cl)cccc1NS(=O)(=O)c1ccc2c(c1)C1C=CCC1C(c1ccc(C(=O)O)cc1)N2 (centres undefined) | -29 | 30* | 60* | 37* | 92* | 34* | 33* | 88* | Fam108b inh=0
SMILES | PME-1 inh | PAFAH1B2 inh | PAFAH2 FP inh | PAFAH1B3 inh | pPAFAH inh | Fam108B inh | Fam108b confirm | pPAFAH confirm | others
CN1CCCN(Cc2ccccc2Br)CC1 | -4 | 4 | 1 | 8 | 5 | 0 | · | ·
Cc1cc(C)c2c(c1)NC(C(=O)O)C1CC=CC21 (centres undefined) | 5 | 19 | 50* | 10 | 68* | 21* | 14 | 33*
C=C1c2cccc(O)c2C(O)=C2C(=O)[C@]3(O)C(O)=C(C(N)=O)C(=O)[C@@H](N(C)C)[C@@H]3[C@@H](O)[C@H]12 | 0 | 12 | 23 | 18 | 95* | 26* | -5 | 18
COc1ccc(-c2nc(-c3ccccc3)c(-c3cc([N+](=O)[O-])ccc3C)[nH]2)cc1O | 39* | -4 | 5 | 10 | 10 | 28* | 11 | ·
COC(=O)c1ccc(NC(=O)c2ccc[n+]([O-])c2)cc1 | 0 | 4 | -5 | 0 | 3 | 0 | · | ·
COc1ccc(NS(=O)(=O)c2ccc3c(c2)[C@H]2C=CC[C@H]2[C@@H](c2ccc(C(=O)O)cc2)N3)cc1 | -37 | 31* | 68* | 46* | 74* | 35* | 33* | 66* | Fam108b inh=0
COc1ccc(C2(NC(C)=O)CCN(Cc3cccnc3)CC2)cc1 | 3 | 4 | 2 | 1 | -6 | 0 | · | ·
CCC(Oc1ccccc1)C(=O)Nc1nnc(S(=O)(=O)N2CCCCC2)s1 (centres undefined) | -2 | 2 | 12 | 7 | 2 | -1 | · | ·
O=C(O)CCNc1cc(N2CCN(C(=O)c3ccco3)CC2)c2noc3c2c1C(=O)c1ccccc1-3 | -9 | -2 | -16 | -8 | 74* | 38* | 11 | 45*
Nc1c(S(=O)(=O)O)cc(NC(=O)c2ccccc2)c2c1C(=O)c1ccccc1C2=O | 54* | 34* | 54* | 49* | 84* | 53* | 50* | 90*
CN(C(=O)CSC(=O)c1ccccc1)c1ccccc1 | -1 | -1 | 6 | 16 | 8 | -1 | · | ·
O=C(COc1ccc(Br)cc1F)Nc1nnc(C2CC2)s1 | · | -32 | 1 | 1 | -1 | · | · | ·
CCOC(=O)/C(C#N)=N/Nc1ccc(S(=O)(=O)N2CCc3ccccc32)cc1 | 4 | 13 | 0 | 10 | 15 | 6 | · | ·
